The source of these data is the supplement of paper PMC4188521.

Compound in the test: CCc1cnn2c(NCc3ccc[n+]([O-])c3)cc(N3CCCC[C@H]3CCO)nc12 [dinaciclib]
The test is described as follows: cell viability remaining relative to DMSO control; higher = less cytotoxic (more viable cells). Particulars: 100 nM; 24 h. Here is the method: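 Solid tumor cell lines were treated with dinaciclib (100 nM) for 24 hr. Viability was measured by CellTiter-Glo ATP luminescence and expressed as % of DMSO-treated control wells (mean of 2-6 plates, triplicate wells per plate).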
Consider H82, for which the cell viability remaining is 12.6%.

Take A2780: the cell viability remaining amounted to 44.5%.

Take COLO829: the cell viability remaining came to 24.8%.

With EFE184, the cell viability remaining turned out to be 93.1%.

A549: the cell viability remaining stood at 55.3%.

For H520, the cell viability remaining worked out at 30.8%.

As for EFO21, the cell viability remaining amounted to 93.6%.

Take H508: the cell viability remaining came to 75.7%.

Consider HEC6, for which the cell viability remaining turned out to be 57.7%.

As to SKMEL28, the cell viability remaining is 56.2%.

Consider COV434, for which the cell viability remaining stood at 7.7%.

As for T47D, the cell viability remaining is 87.6%.

On to SW620, for which the cell viability remaining is 58.5%.

Regarding EN, the cell viability remaining came to 51.9%.

Regarding MDAMB175VII, the cell viability remaining amounted to 36%.

As to HCT8, the cell viability remaining came out at 51.3%.

With H2052, the cell viability remaining amounted to 91.9%.

Consider PC3, for which the cell viability remaining was found to be 66.2%.

RMGI: the cell viability remaining worked out at 83.4%.

Turning to COLO800, the cell viability remaining came to 36.9%.

Turning to RD, the cell viability remaining is 41.1%.

Take COLO679: the cell viability remaining stood at 68.6%.

For the target SKMEL30, the cell viability remaining stood at 62.5%.

CAL51: the cell viability remaining amounted to 43.8%.

On to OVISE, for which the cell viability remaining is 94.6%.

As for AGS, the cell viability remaining was determined as 46.7%.

As to DETROIT562, the cell viability remaining was 34.6%.

Turning to CAL27, the cell viability remaining was found to be 11.2%.

Turning to DLD1, the cell viability remaining was found to be 46.8%.

As to HEC265, the cell viability remaining is 46.7%.

Consider MDAMB436, for which the cell viability remaining was 67.8%.

With HEC50B, the cell viability remaining is 83.4%.

H69: the cell viability remaining was 87.1%.

Turning to SW48, the cell viability remaining turned out to be 55.8%.

In the case of WM115, the cell viability remaining came to 69.1%.

H460: the cell viability remaining was determined as 52.2%.

On to HUTU80, for which the cell viability remaining was 27.1%.

H226: the cell viability remaining was 56.1%.

Turning to DU4475, the cell viability remaining is 72.3%.

MESSA: the cell viability remaining came to 33.4%.
